# Measurements taken from PubChem BioAssay AID463173 (ICCB-Longwood Screening Facility, Harvard Medical School, 2010).
# About 4,300 (8.3%) of roughly 52,000 compounds were called active. Shown is part of a subset that was picked to be rich in actives. Values without a mark were called inactive. Rule as the data show it: active = survival mostly below about 52% (no sharp cut-off); inactive = mostly above about 56%.
# Test system: DeltatarO mutant
# Test: S. aureus survival, RN4220 and DeltatarO strains – OD600, teichoic acid synthesis inhibitors, primary screen (AID 463173)
# Settings: S. aureus RN4220 wild type/DeltatarO growth, OD600, 18 h, active compounds read low, screened at 18.75 µg/mL (by protocol)
row,Compound,survival
1,Cc1cccc(N(C)c2ccc3cc(S(=O)(=O)N4CCCC4)ccc3n2)c1,96%
2,COC(=O)c1ccccc1NC(=O)Cn1c(CCC(=O)O)ccc1-c1cccs1,54%
3,CCn1c2ccccc2c2cc(CN3CCN(Cc4ccccc4F)CC3)ccc21,7% (active)
4,Cc1cccc(N2C(=O)C(CC(=O)Nc3cccc(F)c3)N(CCc3ccncc3)C2=O)c1 (centres undefined),75%
5,COC(=O)c1c(SCC(=O)Nc2cccc(C(F)(F)F)c2)[nH]c2ccccc2c1=O,82%
6,CCN(C(=O)Cc1ccccc1OC)c1nnc(-c2ccncc2)s1,70%
7,Cc1cccc(NC(=O)CN2C(=O)c3ccccc3Sc3ncccc32)c1C,90%
8,CCOC(=O)c1c(NC(=O)c2ccc(S(=O)(=O)N(CC(C)C)CC(C)C)cc2)sc2c1CCN(C(=O)OCC)C2,124%
9,O=C(NCCc1ccccc1)c1ccc2c(c1)N(Cc1ccc(Cl)cc1)C(=O)c1ccccc1S2(=O)=O,89%
10,Nc1n[nH]c(N)c1N=Nc1ccc(Cl)cc1,64%
11,Cc1ccc(OCc2n[nH]c(=S)n2C2CCCCC2)cc1,99%
12,Cc1cc(C)cc(NC(=O)N2CCC(CN3CCc4ccccc4C3)CC2)c1,72%
13,COc1ccc(NC(=O)Cn2nnnc2-c2ccccc2F)c(C)c1,74%
14,CCOC(=O)CCC(=O)Nc1nnc2n1CCS2,66%
15,Cn1c(C(=O)NCCc2ccccc2)cc2cc(S(=O)(=O)N3CCCCC3)ccc21,94%
16,CN(C)c1ccc(/C=C/c2noc(-c3ccccc3O)n2)cc1,86%
17,Cc1ccc(NC(=O)C2CCN(S(=O)(=O)c3c(C)noc3C)CC2)cc1C,91%
18,COc1nnc(-c2ccc(N3CCCCC3)c(NC(=O)c3ccccc3)c2)c2ccccc12,0% (active)
19,COc1ccccc1CNC(=O)C1CCCN(c2nc3ccccc3n3cccc23)C1 (centres undefined),53%
20,CCn1ccc2c(OCC(=O)NCc3ccccc3)cccc2c1=O,102%
21,COc1ccc2oc(-c3cccc(F)c3)cc(=O)c2c1,99%
22,CN(C)c1ccc(C(CNS(=O)(=O)c2ccccc2)N2CCc3ccccc32)cc1 (centres undefined),99%
23,CC1CCCc2sc3nc(SCC(=O)c4ccc(Br)cc4)nc(N)c3c21 (centres undefined),42%
24,O=C(NCc1ccc2c(c1)OCO2)c1ccc2c(c1)N(Cc1ccccc1)C(=O)c1ccccc1S2=O (centres undefined),83%
25,Cc1cc(C)c2oc(-c3cccc(NC(=O)c4ccc(Br)o4)c3)nc2c1,34% (active)

row,Compound,survival
1,Cc1ccc(NC(=O)Cn2c(=O)n(CCC(=O)NCc3ccc4c(c3)OCO4)c(=O)c3sccc32)c(C)c1,87% (active)
2,COc1cc(CN(C(=O)c2ccc(C)cc2)C2CCS(=O)(=O)C2)cc(OC)c1OC (centres undefined),59%
3,Cc1cccc(OCC(=O)Nc2ccc3nc(SCc4ccccc4)sc3c2)c1,112%
4,COc1cc(-c2noc(CCC(=O)Nc3cc(C)ccc3C)n2)cc(OC)c1OC,81%
5,COC(=O)c1cc2sccc2n1CC(=O)Nc1ccc(OC)c(OC)c1,86%
6,Cc1cc(C)cc(NC(=O)NCCc2c(C)nn(C)c2C)c1,64%
7,Cc1cc2c(cc3c(SCc4ccccc4Cl)nnc(C)n32)o1,49% (active)
8,O=C1CC(c2c(Cl)cccc2Cl)c2c(ccc3ccccc23)N1 (centres undefined),73%
9,CCN1CCN(c2c(S(=O)(=O)c3ccc(Cl)cc3)cnc3ccccc23)CC1,77%
10,CC(C)C12CN3CC(C(C)C)(CN(C1)C3c1ccc(OCc3ccccc3)cc1)C2=O (centres undefined),85%
11,CCOc1ccccc1NC(=O)C(CC)n1c(C(=O)OC)cc2occc21 (centres undefined),-4% (active)
12,COc1ccc(CNC(=O)C(C)n2nc(C)c3sc4ccccc4c3c2=O)cc1OC (centres undefined),67%
13,CCN1C(=O)CC(C(=O)Nc2ccc(OC)cc2)SC1=Nc1ccc(C)c(C)c1 (centres undefined),50%
14,O=C(CCn1cnc2onc(-c3ccc(F)cc3)c2c1=O)Nc1cccc(C(F)(F)F)c1,96%
15,CCc1cccc(NC(=O)Nc2csc3c2CCCC3)c1,114%
16,O=C1C(=O)N(C2CCN(C(=O)c3ccc(Cl)cc3)CC2)CCN1Cc1ccc(F)cc1,78%
17,Cc1ccc(CNC(=O)C(C)n2c(=O)cc(C(F)(F)F)c3c(C)nn(C)c32)cc1 (centres undefined),67%
18,CCCCN(C)C(=O)Cn1cnc2sc(C)c(S(=O)(=O)N3CCN(c4ccccc4OC)CC3)c2c1=O,70%
19,Clc1ccccc1N1CCN(c2ncnc3c2c(-c2ccccc2)cn3-c2ccccc2)CC1,80%
20,CCOc1ccc(CCNc2nc3c(-c4ccc(C)cc4)nnn3c3ccccc23)cc1OCC,88%
21,CCS(=O)(=O)N1CC(=O)N(c2ccc(Cl)cc2)C(C)(C(=O)NC2CCCCC2)C1 (centres undefined),96%
22,CC(=O)Nc1ccc(NC(=O)CSc2nc3ccccc3nc2N2CCOCC2)cc1,83%
23,CC1(NS(=O)(=O)c2ccccc2)CCS(=O)(=O)C1 (centres undefined),98%
24,O=C(CN1C(=O)COc2ccc(S(=O)(=O)N3CCCCCC3)cc21)N1CCN(c2cccc(C(F)(F)F)c2)CC1,61% (active)
25,CC(C)c1ccc(Nc2ncnc3onc(-c4ccc(F)cc4)c23)cc1,80%

row,Compound,survival
1,Cc1ccc(-n2ncc(C(=O)NCCCN3CCCCC3)c2C2CCN(C(=O)OC(C)(C)C)CC2)c(C)c1,46% (active)
2,Cc1oc(CC(C)C)cc1C(N)=O,100%
3,CS(=O)(=O)N1CCc2cc(C(=O)Nc3ccc(S(N)(=O)=O)cc3)ccc21,48%
4,CCN1c2ccccc2-c2nc(SCC(=O)NCc3ccc(C)cc3)ncc2S1(=O)=O,105%
5,CC1=C(C(=O)OC2CCCCCC2)C(c2cccc(F)c2F)CC(=O)N1 (centres undefined),128%
6,Cc1ccc(-n2nc(C(=O)Nc3cccc(C#N)c3)c3c4ccccc4n(C)c3c2=O)cc1,129%
7,COc1cc(OC)cc(C(=O)Nc2ccc3oc(-c4ccccc4C)nc3c2)c1,34% (active)
8,O=C(Nc1ccc(Cl)c(-c2nc3ccccc3o2)c1)c1ccc(-c2cccc([N+](=O)[O-])c2)o1,37% (active)
9,CC(C)(C)OC(=O)N1CCC(c2c(C(=O)Nc3cccc(C(F)(F)F)c3)cnn2-c2ccc(F)cc2F)CC1,61%
10,Cc1nc2nc(SCC(=O)Nc3ccccc3Cl)nn2c(C)c1Cc1ccccc1,20% (active)
11,COc1ccc(-n2c(=O)[nH]c3cc(C(=O)NCCc4ccccc4)ccc3c2=O)cc1OC,94%
12,Cc1ccccc1NC(=O)Nc1nnc(N(C)Cc2ccccc2)s1,85%
13,COc1ccc(NC(=O)CSc2n[nH]c(-c3ccccc3)n2)cc1Cl,88%
14,COc1ccc(C2CC(=O)c3cc(-c4nc(-c5ccc(Cl)cc5)c(C)s4)c(=O)[nH]c3C2)cc1 (centres undefined),70% (active)
15,O=C(Nc1ccccc1O)c1csc2c1CCCC2,80%
16,CCN1CCN(Cc2nc3cc(NC(=O)c4cc(OC)c(OC)c(OC)c4)ccc3n2CC)CC1,84%
17,CC1=C(C(=O)Nc2ccccc2)C(c2cccc(Cl)c2)n2nc(SCC(=O)c3ccc(C)cc3)nc2N1 (centres undefined),52% (active)
18,CCOc1ccc(NC2=NCCC(=O)N2Cc2cccs2)cc1,83%
19,Cc1cccc(NC(=O)CSc2nnc3[nH]c(=O)cc(C)n23)c1C,75%
20,CCn1c2ccccc2c2cc(CN3CCN(Cc4ccc(Cl)cc4)CC3)ccc21,-1% (active)
21,Cc1cc(S(=O)(=O)N2CCCC2)ccc1-n1cnnn1,113%
22,COC(=O)c1c(NC(=O)Nc2ccc(Cl)cc2)sc(C)c1C,74%
23,O=C(c1cccs1)N(Cc1cccnc1)c1nc2c(Cl)cccc2s1,82%
24,O=C(Nc1ccccc1C(=O)O)c1cccc(S(=O)(=O)N2CCCC2)c1,87%
25,Cc1ccc(NC(=O)c2ccc(=O)n(CC(=O)Nc3ccccc3)n2)cc1,85%

row,Compound,survival
1,CCOC(=O)c1cc(-c2ccccc2)n(CCC(=O)Nc2ccc(Cl)c(C(F)(F)F)c2)c1C,102%
2,CCN1CCN(C(=O)c2ccc3c(c2)N(Cc2cccc(F)c2)C(=O)c2ccccc2S3)CC1,85%
3,COc1cc(NC(=O)Cn2ccn(-c3cc(C)cc(C)c3)c(=O)c2=O)cc(OC)c1,71%
4,Cc1ccc(C)c(CSc2ccc3nnc(CCNS(=O)(=O)c4ccccc4)n3n2)c1,75%
5,CCOc1ccc(Nc2cc(C(=O)NCc3ccccc3Cl)c3ccccc3n2)cc1,86%
6,Cc1ccc(-c2nc(CS(=O)CC(=O)N3CCN(c4ccc(Cl)cc4)CC3)c(C)o2)cc1 (centres undefined),80%
7,CC1CC(C)CN(C(=O)Cn2cnc3c2c(=O)n(C)c(=O)n3C)C1 (centres undefined),107%
8,CCOC(=O)c1ccc(NC(=O)CCc2c(C)nc3c(c(C)nn3C)c2C)cc1,93%
9,CCOC(=O)CSc1nc(-c2ccccc2)cc(C(F)(F)F)c1C#N,70%
10,COc1ccc(NC(=O)Cn2cc(C#N)c3ccccc32)cc1,67%
11,Cn1c(=O)c2c(c3ccccc31)OC(=O)CC2c1cccc(F)c1 (centres undefined),59%
12,Cc1ccc(C(=O)CSc2nnc3ccc4ccccc4n23)cc1,60%
13,COc1ccc(N2CCN(C(=O)c3cccn3-c3nnc(N4CCCC4)s3)CC2)cc1,101%
14,Cc1ccc(CSc2nnc(-n3c(=O)c(C#N)cc4c(=O)n5cccc(C)c5nc43)s2)cc1,101%
15,Cc1ccc(S(=O)(=O)N(CC(O)Cn2c3ccccc3c3ccccc32)c2cccc(C(N)=O)c2)cc1 (centres undefined),38% (active)
16,COc1ccccc1N1CCN(S(=O)(=O)c2ccc(S(=O)(=O)NC3CCCC3)cc2)CC1,55% (active)
17,Cc1nc(SCCOc2ccccc2F)[nH]c(=O)c1Cc1ccccc1,75%
18,Cc1cccc(NC(=O)C2CCCN2S(=O)(=O)c2ccc3nc(-c4ccccc4)[nH]c3c2)c1 (centres undefined),37% (active)
19,CCOC(=O)c1ccc(NC(=O)Nc2cc3c(cc2N2CCCC2)n(C)c(=O)n3C)cc1,82%
20,COc1ccc(NC(=O)c2c(C)oc3ccc(O)c(CN4CCCCCC4)c23)cc1Cl,94%
21,CCCCCOC(=O)CSc1ncnc2sc3c(c12)CCC(C)C3 (centres undefined),-4% (active)
22,CCCCn1c(CNC(=O)C23CC4CC(CC(C4)C2)C3)nnc1SCC(=O)Nc1ccc(F)cc1,54% (active)
23,CCOc1ccc(OCC)c(Nc2nc3ccccc3c3nnc(C)n23)c1,91%
24,CCOc1ccc(NS(=O)(=O)c2ccc(C(=O)N(C)C)s2)cc1,76%
